Most compounds without a hit are left out; they make up all but 1.3% or so of the library.
TbPYK inhibitor = blocks Trypanosoma brucei pyruvate kinase. Q57TT1. TbPYK enzyme, Kinase-Glo Plus ATP luminescence, 45 min. Potency, µM (doses to about 76.8 µM), for the others: top-dose activity, negative = inhibition, usual class: inhibitors. hit rate 0.12% among 410,000; also: nearly all actives have a fitted effect of over 50% in size
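In this concentration-response screen, enzyme-free wells defined baseline while DMSO plates tracked drift. Each reaction combined TbPYK, substrate, compound and 130 uM ADP for 45 min at room temperature. Kinase-Glo Plus luminescence gave the signal.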
VACV mCherry inh = vaccinia inhibition (mCherry reporter); Vaccinia virus mCherry reporter infection, fluorescence; Potency, µM (series often up to 36.5 µM), for inactives: at the highest dose activity change, negative = inhibition, usual class: inhibitors; hit rate 0.63% among 310,000; AID 720579; calls by dose curve; tested in A549 cells; also: nearly all actives have a fitted effect of over 35% in size
RE007 growth inh = less growth of the S. pombe RE007 Vpr strain | hit rate 0.21% among 360,000 | S. pombe RE007 Vpr strain, BacTiter-Glo ATP luminescence, 24 h | AID 651644 | Potency, µM (series often up to 92.2 µM), without a hit: at the highest dose activity change, negative = less growth, usual class: inhibitors; active = well fitted falling curve with a large enough effect; inconclusive = small, poorly fitted or top-dose-only effect; inactive = no such curve, though single readings can be large or run the other way; also: nearly all actives have a fitted effect of over 50% in size
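Fission yeast strain RE007, carrying one chromosomally integrated HIV-1 vpr copy, was seeded at OD 0.01 in PMG+AL medium with 23 nL pinned compound. After 24 h at 30 °C and 99% humidity, viability was read by BacTiter-Glo luminescence.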
VACV Venus inh = inhibitors of vaccinia virus (Venus reporter); AID 720580; Potency, µM (titrated, usually from 36.5 µM), for the others: top-dose activity change, negative = inhibition, hits mostly inhibitors; Vaccinia virus Venus reporter expression, fluorescence; hit rate 0.46% among 330,000; calls by dose curve; tested in A549 cells; also: nearly all actives have a fitted effect of over 30% in size
LmPK inhibitor = LmPK (Leishmania mexicana) enzyme inhibition; Q27686; purified LmPK, Kinase-Glo ATP luminescence, 1 h; Potency, µM (series often up to 57.5 µM), inactives show at the highest dose activity change, negative = inhibition, most hits filed as inhibitors; hit rate 0.37% among 290,000; AID 1721
Target sequence (Q27686 whole entry, looked up): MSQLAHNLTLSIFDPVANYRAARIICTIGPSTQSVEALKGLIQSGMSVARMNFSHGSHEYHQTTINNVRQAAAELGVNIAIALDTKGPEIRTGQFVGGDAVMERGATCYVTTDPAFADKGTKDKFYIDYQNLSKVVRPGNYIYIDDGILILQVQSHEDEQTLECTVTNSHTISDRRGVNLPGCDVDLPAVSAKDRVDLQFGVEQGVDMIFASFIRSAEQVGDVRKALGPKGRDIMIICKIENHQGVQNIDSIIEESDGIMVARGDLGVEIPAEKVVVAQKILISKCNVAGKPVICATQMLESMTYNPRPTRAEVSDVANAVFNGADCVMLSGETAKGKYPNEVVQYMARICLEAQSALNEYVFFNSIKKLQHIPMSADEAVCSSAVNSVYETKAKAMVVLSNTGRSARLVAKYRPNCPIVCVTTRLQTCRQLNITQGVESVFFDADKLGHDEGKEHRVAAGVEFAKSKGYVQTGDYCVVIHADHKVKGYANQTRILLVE
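In 50 mM imidazole pH 7.2 with 7 mM MgCl2, LmPK (0.1 nM) turned over PEP (0.5 mM) and ADP (0.1 mM) for 1 h at room temperature. Luciferase read-out of ATP.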
AMA1-RON2 inh = inhibitors of Plasmodium falciparum AMA1-RON2 interaction; AlphaScreen AMA1-biotinylated RON2 peptide binding; Potency, µM (doses to about 58.2 µM), for the others: at the highest dose activity change, negative = inhibition, usual class: inhibitors; hit rate 0.2% among 360,000;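 also: 0% = vehicle wells and -100% = peptide control; nearly all actives have a fitted effect of over 45% in size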
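AMA1 (3D7) with his tag at 25 nM final met compounds first, then biotinylated RON2 peptide at 25 nM; detection used donor plus acceptor beads, 10 µg/mL apiece, read by AlphaScreen after 30 min at room temperature.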
* = called active by the depositor; i = inactive; ? = inconclusive; · = not tested or not shown; [ ] = another dose, or the depositor's remark. Unless noted, calls follow the shape of the dose curve; as a rule, active = well fitted curve in the direction sought with a large enough effect; inconclusive = small, poorly fitted or top-dose-only effect, or another doubt; inactive = no such curve, though single readings can be large; an effect the other way counts as inactive or inconclusive. Unless noted, % is scaled to controls: 0 for no effect and ±100 for the full control effect; potency is read from the fitted curve at half-maximal effect.

SMILES	TbPYK inhibitor	VACV mCherry inh	RE007 growth inh	VACV Venus inh	LmPK inhibitor	AMA1-RON2 inh
CCOC(=O)c1cnc2ccc(C)cc2c1Nc1ccc(N2CCOCC2)cc1	-3.5%	?	-20.4%	-23.9%	-0.2%	14.1µM*
COc1ccc2c(c1)OC(C)CN(CCNC(=O)C1CCOC1)C2 (centres undefined)	·	-4.4%	·	7.4%	·	·
CN(Cc1ccccc1)c1ccc(-c2nc(-c3ccccn3)no2)cc1[N+](=O)[O-]	-0.9%	i	·	-6.8%	·	·
CNCCc1ccc(O)c(O)c1	0.0%	-0.6%	-1.6%[18.4 µM]	-7.9%	·	7.08µM*
COc1cccc(C(=O)NCC2Cc3cccc(-c4ncccn4)c3O2)c1OC (centres undefined)	·	-10.7%	·	-1.4%	·	·
Cc1cccc(NC(=S)N/N=C/c2ccc([N+](=O)[O-])s2)c1	-0.2%	11.2µM*	-15.8%	22.4µM*	4.2%	-24.2%
CC(C)COC(=O)NCC12C=CC(O1)C1C(=O)N(c3ccc(Cl)cc3)C(=O)C12 (centres undefined)	-23.3%	-9.2%	1.58µM*	4.4%	-21.2%	-16.0%
Cc1ccc2cc(C)c(Sc3nnnn3-c3ccccc3)nc2c1	0.7%	i	18.4%	-14.2%	1.7%	-8.2%
CCOC(=O)/C(C#N)=C1\Nc2ccccc2N=C1N(CC(C)C)CC(C)C	-8.5%	-7.8%	5.8%	-1.0%	-0.5%	-14.4%
COc1ccc(OC)c([C@@H]2Nc3ccc(C(=O)O)cc3[C@@H]3C=CC[C@@H]32)c1	-26.9%	10.6%	·	-14.0%	·	·
CN(CCO)c1cc(N2CCCCC2)c2nonc2c1[N+](=O)[O-]	12.4%	-10.4%	14.5%	-23.3%	0.1%	1.78µM*
OC1C=C2CCN3Cc4cc5c(cc4C(C1O)C23)OCO5 (centres undefined)	·	?	·	7.08µM*	·	·
COc1cc2nc(N3CCCC(O)C3)c(CNCc3ccccc3F)cc2c(OC)c1OC (centres undefined)	·	-12.5%	·	6.8%	·	·
O=C(c1ccc2c(c1)OCO2)N1CCOc2ccc(CN3CCC(Oc4cccnc4)CC3)cc2C1	·	-11.0%	·	-6.7%	·	·
COc1cc(/C=N/NC(=O)c2cc(-c3ccccc3)nc3ccccc23)ccc1O	-9.3%	-23.8%	-15.8%	-6.0%	-6.7%	23.0%
NNC(=O)c1cn2ccccc2n1	0.5%	·	17.4%	·	0.7%	72.7%
NC1=NC[C@@H](Cc2ccc(O)cc2)N1CCc1cc(C(F)(F)F)cc(C(F)(F)F)c1	0.5%	-0.5%	1.4%	-19.8%	-7.0%	13.9%
CC1CN(CCOc2cccc(Oc3ccccc3)c2)CC(C)O1 (centres undefined)	-9.0%	·	-11.9%	·	-3.1%	25.1µM*
COc1cc(O)c(C(CCN2CCN(c3ccccc3)CC2)c2ccc(N(C)C)cc2)c(OC)c1 (centres undefined)	2.3%	?	-8.7%	-14.8%	1.3%	11.2µM*
CCCCNc1c(-c2ccc(SC(C)CC)cc2)nc2cnccn12 (centres undefined)	-4.1%	31.6µM*	?	22.4µM*	·	28.2%
COc1ccc(CN(Cc2cccn2C)S(=O)(=O)c2ccccc2)cc1	-5.8%	-9.4%	5.4%	-6.8%	4.9%	?
COc1ccc(-c2n[nH]c(=S)n2-c2ccc(C)cc2)cc1OC	5.01µM*	?	-6.2%	?	14.1µM*	72.6%
CC[C@]1(O)C[C@H]2CN(CCC3=c4ccccc4=N[C]3[C@@](C(=O)OC)(c3cc4c(cc3OC)N(C)[C@H]3[C@@](O)(C(N)=O)[C@H](O)[C@]5(CC)C=CCN6CC[C@]43[C@@H]65)C2)C1	-6.6%	·	·	·	·	·
Cc1ccc(C)c(-c2nnc(NC(=O)CCS(=O)(=O)c3ccccc3)o2)c1	-2.5%	-1.7%	3.1%	-12.7%	·	97.2%
S=c1[nH]nc(-c2ccc3c(c2)OCO3)n1-c1ccccc1	?	-11.0%	20.6%	-0.6%	7.08µM*	11.9%
SMILES	TbPYK inhibitor	VACV mCherry inh	RE007 growth inh	VACV Venus inh	LmPK inhibitor	AMA1-RON2 inh
COc1ccccc1N1CCN(c2ncnc3c2cnn3-c2cc(Cl)ccc2C)CC1	1.5%	10µM*	·	10µM*	·	·
CCn1c(C(=O)N2CCCC(C(=O)NCCc3ccc(C)cc3)C2)cc2sccc21 (centres undefined)	35.5µM*	?	9.9%	?	0.7%	11.6%
COc1cc(-c2cccc(Cl)c2)cc2c1OCCN(C(=O)CCn1ccc(C)n1)C2	·	-25.4%	·	-7.4%	·	·
Cc1cc(N2C(=O)C=CC2=O)c([N+](=O)[O-])cc1C	28.2µM*	i	?	-5.3%	?	13.0%
CCC(=O)O[C@@](Cc1ccccc1)(c1ccccc1)[C@H](C)CN(C)C	-1.9%[157 µM]	·	·	·	·	·
CN1C(CSCC(F)(F)F)Nc2cc(Cl)c(S(N)(=O)=O)cc2S1(=O)=O (centres undefined)	1.2%	·	·	·	·	·
O=S(=O)(Nc1ccc(O)c2ccccc12)c1cccs1	-16.4%	-8.9%	-9.0%	1.0%	11.2µM*	-8.5%
O=c1oc2c(O)c(O)cc3c(=O)oc4c(O)c(O)cc1c4c23	-11.5%	-4.0%	5.0%	-21.3%	7.7%	0.794µM*
CC(C)c1ccc(N=c2c([N+](=O)[O-])nn(-c3ccc4c(c3)OCCO4)n2O)cc1	7.9%	?	26.9%	-27.5%	5.3%	?
C=CCC[C@@H](Cc1ccc(F)cc1)C(=O)OC[C@H](Cc1c[nH]c2ccccc12)NC(=O)[C@@H](CC=C)CC(=O)N[C@H](CO)Cc1ccccc1	-8.4%	i	3.8%	?	·	23.7%
CS(=O)(=O)Nc1ccc(-c2n[nH]c(=S)n2-c2ccccc2)cc1	0.0%	-3.6%	0.4%	2.7%	10µM*	-11.9%
CCCCN(C)C(=O)c1cc2cc3ccc(OC)cc3nc2s1	?	·	?	·	14.1µM*	20.4%
CN(C)c1ccc(/C=C/c2c(Cl)cnc3ccccc23)cc1	·	-11.3%	·	-14.6%	·	·
CN(C)c1ccc(/C=C/N2C=CCc3c2ccc2ccccc32)cc1	·	i	·	i	·	·
Cc1ccc(C(=O)n2c(=S)nc3ccccn32)cc1	·	·	·	·	14.1µM*	·
O=S1(=O)CCN(Cc2csc(-c3cccs3)n2)CC1	-29.0%	-0.5%[7.34 µM]	-12.0%	-3.6%[7.34 µM]	?	-29.0%
COc1ccc(CN2CCOc3ccc(C(O)c4cccnc4)cc3C2)cc1O (centres undefined)	·	-12.7%	·	-6.6%	·	·
CCOC(=O)CNCCC(=O)c1ccc(Br)cc1	-9.1%	-12.5%	35.5µM*	-5.0%	-0.7%	-4.0%
O=C1CC(N2CCCCC2)C(=O)N1c1ccccc1 (centres undefined)	1.7%	-11.6%	39.8µM*	-7.6%	0.7%	-11.0%

Assay outcomes from PubChem.
